{"source": "paper PMC11024108"}
{"biological_target": "Malate dehydrogenase, mitochondrial (UniProt P40926)", "assay": "cross-link between two proteins; cross-linking mass spectrometry"}
{"substance": "Dihydrolipoyl dehydrogenase, mitochondrial, P09622", "listed as a hit": "yes"}
{"substance": "Aldehyde dehydrogenase family 1 member B1, mitochondrial, P30837", "listed as a hit": "yes"}
{"substance": "Succinate dehydrogenase [ubiquinone] flavoprotein subunit, mitochondrial, P31040", "listed as a hit": "yes"}
{"substance": "Peptidyl-prolyl cis-trans isomerase F, mitochondrial, P30405", "listed as a hit": "yes"}
{"substance": "Aldehyde dehydrogenase, mitochondrial, P05091", "listed as a hit": "yes"}
{"substance": "Glutathione reductase, mitochondrial, P00390", "listed as a hit": "yes"}
